Several values for one entry are separate records, joined by “and”; a condition that tells them apart may be missing. Identical values can stand only once. The whole screen tested about 86,000 compounds, of which about 220 (0.26%) were called active.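 The calls were made as follows: active = mean growth activity at or below -80% and every replicate also at or below -80%; inconclusive = mean at or below -80% but some replicate above -80%; inactive = mean growth activity above -80%.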 The full list was thinned out, with actives kept by preference.

This experiment in a line: blockers of Clostridium difficile growth – HTS, primary screen (AID 1259249).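 Also: 0% = DMSO wells and -100% = levofloxacin 16 µg/mL wells.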 Particulars: Clostridium difficile clinical isolate growth, OD600, 24 h; stronger effect = lower value; screened at 16 µg/mL (by protocol).
`CCC(CO)Oc1cc(NC(=O)c2ccc(Cl)cc2)c2ncn(C(C)C)c2c1` (stereo not given): the growth activity, negative = inhibition was -0.177% (inactive).

On to `CCCNC(=O)C[C@H]1CC[C@H]2[C@@H](COC[C@@H](O)CN2C(=O)Nc2ccc(Cl)c(Cl)c2)O1`, for which the growth activity, negative = inhibition was -102% (active) and -6.65% (inactive).

With `CO[C@@H]1CN(C)C(=O)c2cc(NC(=O)C3CCCC3)ccc2OC[C@@H](C)N(Cc2ccc(F)cc2)C[C@H]1C`, the growth activity, negative = inhibition was 7.43% (inactive).

As to `O=C(C[C@H]1CC[C@@H]2[C@H](COC[C@@H](O)CN2C(=O)Nc2ccc(Cl)cc2)O1)NC1Cc2ccccc2C1`, the growth activity, negative = inhibition is -5.66% (inactive) and -5.56% (inactive).

For the molecule `COc1ccc2c3c(n(C)c2c1)[C@H](CO)N(C(=O)c1ccncc1)CC31CCN(CC2CC2)CC1`, the growth activity, negative = inhibition is -4.02% (inactive).

With `CCCNC(=O)N1CC2(CCN(Cc3ccc(F)cc3)CC2)c2c([nH]c3cc(OC)ccc23)[C@@H]1CO`, the growth activity, negative = inhibition is -2.16% (inactive).

Turning to `O=C(c1cccc(F)c1)N1CC[C@@H]2[C@H](CO)Nc3ccc(C#Cc4ccccc4)cc3[C@@H]21`, the growth activity, negative = inhibition was 0.292% (inactive).

As to `C[C@@H]1CCCCO[C@@H](CN(C)C(=O)NC2CCCCC2)[C@H](C)CN([C@H](C)CO)C(=O)c2cc(NC(=O)Nc3cccc4ccccc34)ccc2O1`, the growth activity, negative = inhibition was 2.69% (inactive).

In the case of `CCCNC(=O)N1CCC2(CC1)CN(C(=O)CN1CCOCC1)[C@H](CO)c1[nH]c3cc(OC)ccc3c12`, the growth activity, negative = inhibition was 5.44% (inactive).

In the case of `COc1ccccc1CN1[C@H](CO)[C@@H](c2ccccc2)C12CN(C(=O)c1cnccn1)C2`, the growth activity, negative = inhibition is 5.54% (inactive).

Turning to `CCCNC(=O)N(C)C[C@H]1Oc2ncc(-c3cccc(C#N)c3)cc2C(=O)N([C@@H](C)CO)C[C@@H]1C`, the growth activity, negative = inhibition was 2.18% (inactive).

Consider `O=C(C1CCCC1)N1CC(=O)N2[C@H](C1)[C@@H](c1ccc(-c3ccccc3F)cc1)[C@@H]2CO`, for which the growth activity, negative = inhibition was 2.69% (inactive).

Take `COc1ccc(-c2ccc3c(c2)[C@@H]2[C@@H](CCN2C(=O)NC2CCCC2)[C@@H](CO)N3C)cc1`: the growth activity, negative = inhibition is -8.11% (inactive).

As to `CO[C@H]1CN(C)C(=O)c2ccc(NC(=O)Nc3ccc(F)cc3)cc2OC[C@@H](C)NC[C@H]1C`, the growth activity, negative = inhibition was 0.388% (inactive).

With `COc1ccccc1NC(=O)N1C[C@H]2[C@@H](c3ccccc31)[C@H](CO)N2Cc1ccc2c(c1)OCO2`, the growth activity, negative = inhibition is -2.67% (inactive).

On to `CCCNC(=O)C[C@@H]1CC[C@H]2[C@@H](COC[C@H](O)CN2C(=O)Nc2ccc(Cl)c(Cl)c2)O1`, for which the growth activity, negative = inhibition was -57.2% (inactive) and -25.4% (inactive).

In the case of `COc1ccccc1C#Cc1ccc2c(c1)O[C@H](CN(C)Cc1cccnc1)[C@@H](C)CN([C@H](C)CO)S2(=O)=O`, the growth activity, negative = inhibition was 2.69% (inactive).

Turning to `COCc1cn(CC[C@H]2CC[C@H](NC(=O)Cc3cccnc3)[C@H](CO)O2)nn1`, the growth activity, negative = inhibition was 1.58% (inactive).

With `O=C(NC1Cc2ccccc2C1)[C@@H]1[C@@H](CO)[C@@H]2Cn3c(ccc(C4=CCCC4)c3=O)[C@H]1N2CC1CC1`, the growth activity, negative = inhibition was -0.745% (inactive).

Regarding `C[C@@H]1CCCCO[C@@H](CN(C)C(=O)Nc2ccc3c(c2)OCO3)[C@H](C)CN([C@H](C)CO)C(=O)c2cc(NC(=O)CCCN(C)C)ccc2O1`, the growth activity, negative = inhibition was 5.23% (inactive).

With `COc1ccc(NC(=O)Nc2ccc3c(c2)C(=O)N([C@@H](C)CO)C[C@H](C)[C@H](CN(C)Cc2ccc(C(F)(F)F)cc2)OCCCC[C@H](C)O3)cc1`, the growth activity, negative = inhibition is 0.631% (inactive).

On to `CO[C@H]1CN(C)C(=O)c2ccc(NS(=O)(=O)c3ccccc3)cc2OC[C@H](C)N(Cc2nccs2)C[C@@H]1C`, for which the growth activity, negative = inhibition was 1.37% (inactive).

Consider `CN(C)C(=O)c1ccc(-c2ccc(C3[C@@H]4CN(C(=O)Nc5ccccc5)C[C@H]3N4)cc2)cc1` (stereo not given in full), for which the growth activity, negative = inhibition was 4.58% (inactive).

With `C[C@@H]1CN([C@@H](C)CO)C(=O)Cc2cc(NC(=O)Nc3ccc(C(F)(F)F)cc3)ccc2O[C@H]1CN(C)Cc1ccc(C(=O)O)cc1`, the growth activity, negative = inhibition was 4.68% (inactive).

As for `CCS(=O)(=O)Nc1ccc2c(c1)C(=O)N(C)[C@@H]1CC[C@@H](CC(=O)NC)O[C@H]1CO2`, the growth activity, negative = inhibition was 3.49% (inactive).

As for `COc1cccc(NC(=O)N2C[C@@H](O)COC[C@@H]3O[C@@H](CC(=O)NC4CCC4)CC[C@H]32)c1`, the growth activity, negative = inhibition was 5.76% (inactive).

`CC(=O)Nc1ccc2c(c1)C(=O)N(C)[C@@H]1CC[C@H](CC(=O)NCc3ccccc3)O[C@H]1CO2`: the growth activity, negative = inhibition is 6.07% (inactive).

On to `CCCc1cn(CC[C@@H]2CC[C@@H](NC(=O)C3CC3)[C@H](CO)O2)nn1`, for which the growth activity, negative = inhibition was -2.37% (inactive).

For `O=C(Cc1ccccc1)N1CC2(C1)[C@H](c1ccccc1)[C@@H](CO)N2C(=O)c1cccnc1`, the growth activity, negative = inhibition was 1.92% (inactive).

Regarding `CO[C@@H]1CN(C)C(=O)c2ccc(NS(=O)(=O)c3ccc(Cl)cc3)cc2OC[C@@H](C)N(C)C[C@@H]1C`, the growth activity, negative = inhibition was -1.74% (inactive).

As for `COc1ccc(S(=O)(=O)N(C)C[C@@H]2OCCCC[C@H](C)Oc3ccc(NC(=O)Nc4ccccc4)cc3C(=O)N([C@H](C)CO)C[C@H]2C)cc1`, the growth activity, negative = inhibition is -1.33% (inactive).

In the case of `COCC#Cc1ccc([C@@H]2[C@H](CO)N3C(=O)CN(C(=O)C4CCC4)C[C@@H]23)cc1`, the growth activity, negative = inhibition was -5.13% (inactive).

On to `O=S(=O)(N[C@H]1CC[C@@H](CCNS(=O)(=O)c2ccccc2Cl)O[C@@H]1CO)c1ccccc1`, for which the growth activity, negative = inhibition is -8.16% (inactive).

As to `O=C(CN1CCOCC1)NCC[C@@H]1CC[C@@H](NC(=O)Nc2ccccc2)[C@H](CO)O1`, the growth activity, negative = inhibition is 0.549% (inactive).

For the molecule `C[C@@H]1CN([C@@H](C)CO)C(=O)c2cc(NC(=O)Nc3ccc4c(c3)OCO4)ccc2O[C@@H](C)CCCCO[C@H]1CN(C)C(=O)Nc1ccc(C(F)(F)F)cc1`, the growth activity, negative = inhibition was 3.76% (inactive).

With `CNC[C@H]1OCCCC[C@H](C)Oc2ccc(NC(=O)Nc3ccc(C(F)(F)F)cc3)cc2C(=O)N([C@H](C)CO)C[C@@H]1C`, the growth activity, negative = inhibition was 8.32% (inactive).

Consider `CN1CCCCN2[C@@H](CO)[C@@H](c3ccc(C4=CCCC4)cc3)[C@@H]2C1`, for which the growth activity, negative = inhibition is 0.437% (inactive).

Turning to `CCN1[C@@H]2c3cccc(=O)n3C[C@H]1[C@H](CO)[C@H]2C(=O)NC1Cc2ccccc2C1`, the growth activity, negative = inhibition is -3.73% (inactive).

For `COCC(=O)N1CC[C@@H]2[C@@H](CO)Nc3ccc(-c4ccc(C(=O)N(C)C)cc4)cc3[C@@H]21`, the growth activity, negative = inhibition was -7.52% (inactive).

As to `CCCNC(=O)C[C@H]1CC[C@H]2[C@@H](COC[C@H](O)CN2C(=O)CC)O1`, the growth activity, negative = inhibition is 7.43% (inactive) and 9.67% (inactive).

For `O=C(C[C@H]1CC[C@H]2[C@@H](COC[C@@H](O)CN2C(=O)Nc2ccc(C(F)(F)F)cc2)O1)NC1Cc2ccccc2C1`, the growth activity, negative = inhibition is -97.2% (active) and 27.2% (inactive).

For the molecule `CCCNC(=O)N1[C@H](CO)[C@@H]2c3ccccc3N(C(=O)C3CC3)C[C@@H]21`, the growth activity, negative = inhibition was 1.07% (inactive).

Consider `CCCN1[C@H](C(=O)N[C@H](C)c2ccccc2)[C@@H](CO)[C@@H]2Cn3c(ccc(-c4cccc(F)c4)c3=O)[C@@H]21`, for which the growth activity, negative = inhibition was 14.4% (inactive).

As to `COc1ccc(CN(C)C[C@@H]2OCCCC[C@H](C)Oc3ccc(NS(=O)(=O)c4ccc(F)cc4)cc3C(=O)N([C@H](C)CO)C[C@H]2C)cc1`, the growth activity, negative = inhibition is 8.17% (inactive).

Regarding `CO[C@H]1CN(C)C(=O)c2cc(NS(=O)(=O)c3ccccc3C)ccc2OC[C@@H](C)NC[C@@H]1C`, the growth activity, negative = inhibition was -1.27% (inactive).

Consider `CN1c2ccc(Br)cc2[C@@H]2[C@@H](CCN2S(=O)(=O)c2ccc(F)cc2)[C@@H]1CO`, for which the growth activity, negative = inhibition is 67.3% (inactive).

In the case of `O=C(C[C@@H]1CC[C@@H](NC(=O)c2cccnc2)[C@H](CO)O1)NCCN1CCCCC1`, the growth activity, negative = inhibition is -5.37% (inactive).

In the case of `Cc1nc(N2[C@H](CO)[C@H](c3ccccc3)[C@H]2CNCC2CCC2)sc1C`, the growth activity, negative = inhibition was 8.18% (inactive).

Take `C[C@@H]1CCCCO[C@H](CN(C)Cc2ccc(C(F)(F)F)cc2)[C@H](C)CN([C@@H](C)CO)C(=O)c2cc(N(C)C)ccc2O1`: the growth activity, negative = inhibition is 3.85% (inactive).

Take `CCCNC(=O)C[C@H]1C[C@H]2c3cc(NC(=O)NC4CCCCC4)ccc3O[C@H]2[C@H](CO)O1`: the growth activity, negative = inhibition was -4.2% (inactive).

In the case of `CO[C@H]1CN(C)C(=O)c2ccc(NC(=O)Nc3ccc4c(c3)OCO4)cc2OC[C@H](C)NC[C@H]1C`, the growth activity, negative = inhibition is -11.3% (inactive).

On to `CO[C@H]1CN(C)C(=O)c2cc(NC(=O)C3CC3)ccc2OC[C@H](C)N(Cc2ccccc2)C[C@H]1C`, for which the growth activity, negative = inhibition is -3.86% (inactive).

Regarding `CN(C)CC#Cc1ccc([C@H]2[C@H]3CN(C(=O)c4cccc(F)c4)CC(=O)N3[C@H]2CO)cc1`, the growth activity, negative = inhibition is 2.12% (inactive).

Regarding `Cc1ccc(S(=O)(=O)N[C@@H]2CC[C@@H](CCn3cc(C4CC4)nn3)O[C@@H]2CO)cc1`, the growth activity, negative = inhibition was -1.26% (inactive).

Turning to `COc1ccc2c3c(n(C)c2c1)[C@@H](CO)N(C(=O)CN1CCOCC1)CC31CCN(Cc2ccncc2)CC1`, the growth activity, negative = inhibition was -2.85% (inactive).

In the case of `COCC#Cc1ccc([C@H]2[C@H]3CN(Cc4ccncc4)CCCCN3[C@H]2CO)cc1`, the growth activity, negative = inhibition was 13.5% (inactive).

Turning to `O=C(C[C@@H]1CC[C@H]2[C@@H](COC[C@@H](O)CN2C(=O)Nc2ccc(Cl)cc2)O1)NC1Cc2ccccc2C1`, the growth activity, negative = inhibition is 2% (inactive) and 46.4% (inactive).

Take `COc1ccccc1C(=O)N1C[C@H]2[C@@H](c3ccccc31)[C@H](CO)N2C(=O)C1CC1`: the growth activity, negative = inhibition is -5.43% (inactive).

As for `COc1ccc2c3c([nH]c2c1)[C@@H](CO)N(Cc1nccs1)CC31CCN(C(=O)C2CCCC2)CC1`, the growth activity, negative = inhibition was 1.43% (inactive).

Take `COc1ccc2c3c(n(C)c2c1)[C@H](CO)N(CC1CC1)CC31CCN(C(=O)c2ccccc2)CC1`: the growth activity, negative = inhibition was 22.3% (inactive).

Consider `Cc1noc(C)c1NC(=O)N(C)C[C@H]1OCCCC[C@@H](C)Oc2ccc(NS(=O)(=O)c3ccc(Cl)cc3)cc2C(=O)N([C@@H](C)CO)C[C@H]1C`, for which the growth activity, negative = inhibition is -9.03% (inactive).

These data come from PubChem BioAssay AID1259249 (Broad Institute, 2017).
